# Rows were chosen to be rich in hits. Some 1.7% of all compounds tested hit in one or more screens of this group.
# S1P2 antag: antagonists of human S1P2 receptor; O95136; cell-based S1P2 antagonist assay, inhibition at 5 uM; inhibition, % at 5 µM; actives 0.21% (n = 97,000); AID 736; in the data active = inhibition above about 45%;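 note: CRE beta-lactamase reporter cells expressing human S1P2 stimulated with S1P; 0% = agonist at EC80 alone and 100% = agonist plus reference antagonist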
# Target sequence (O95136 whole entry, looked up): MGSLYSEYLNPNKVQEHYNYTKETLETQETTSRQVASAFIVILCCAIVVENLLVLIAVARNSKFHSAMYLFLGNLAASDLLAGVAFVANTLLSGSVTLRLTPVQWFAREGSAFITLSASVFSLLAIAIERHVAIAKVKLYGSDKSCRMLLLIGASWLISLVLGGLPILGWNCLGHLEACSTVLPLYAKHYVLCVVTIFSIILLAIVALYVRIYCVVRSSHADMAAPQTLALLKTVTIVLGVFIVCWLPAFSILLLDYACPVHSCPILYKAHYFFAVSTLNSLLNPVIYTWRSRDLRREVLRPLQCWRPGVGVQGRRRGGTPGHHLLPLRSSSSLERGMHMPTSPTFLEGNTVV
# MRP-1 activ: MRP-1 activation; H69AR cells + doxorubicin, viability rescue, CellTiter-Glo; viability increase, % at 10 µM; actives 0.61% (n = 140,000); AID 799;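 active = viability gain under doxorubicin at or above a set limit, the compound median plus 3 SD, cut at about 4.7% in these data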;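 note: MRP-1 overexpressing cells given doxorubicin 25 µM after compound pretreatment; 18-22 h compound pretreatment then 72 h with doxorubicin before readout; 0% = doxorubicin-only wells and 100% = vehicle-treated cells without doxorubicin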
# S1P2 ag: S1P2 (human) receptor agonism; O95136; S1P2-expressing cell line, agonist reporter read-out; actives 0.46% (n = 97,000); activation, % at 4.5 µM; in the data active = activation above about 16%;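 note: 0% = vehicle low control and 100% = maximal reference agonist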
# MRP resist rev: MRP-mediated drug resistance reversal | H69AR cells + 2 uM doxorubicin, CellTiter-Glo, 72 h | differential viability (reversal), % at 10 µM | actives 0.04% (n = 85,000);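 active = viability drop by adding the cancer drug above about 55%, with treated viability meeting a 40% cutoff, limit read from the data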;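 note: viability without doxorubicin minus viability with 2 µM doxorubicin for each compound; larger differential means the compound sensitizes cells more to doxorubicin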
# GALR2 ag: GALR2 (human) receptor agonism; O43603; GALR2-expressing cells, agonist activation read-out; activation, % (concentration not given with the values); actives 0.48% (n = 140,000); AID 803; in the data active = activation above about 5%, passing the limit was not always enough;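 note: 0% = vehicle buffer wells and 100% = reference agonist at full effect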
# GALR2 antag: antagonists of human galanin receptor 2 (GALR2); O43603; GALR2-expressing cells, antagonist mode; inhibition, % at 4 µM; actives 0.39% (n = 140,000);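 note: cells stimulated with galanin 1-16 at roughly its EC80; 0% = agonist challenge control and 100% = basal control without agonist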
# GALR2 ant conf: confirmation of human galanin receptor 2 (GALR2) antagonists; shares compounds with GALR2 antag; GALR2-expressing cells, antagonist mode, inhibition; inhibition, % at 4 µM; actives 60% (n = 480); AID 866;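 note: cells stimulated with galanin at about its EC80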
# BLA inhib ctr: inhibits beta-lactamase reporter in GALR2 antagonist counterscreen. inhibition, % at 4.2 µM. CHO NFAT-BLA reporter, beta-lactamase FRET, thapsigargin-stimulated. actives 36% (n = 480). shares compounds with GALR2 antag;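 active = inhibition above the mean inhibition across tested compounds plus 3 SD, cut at about 27% in these data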;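 note: 0% = 500 nM thapsigargin stimulated wells and 100% = unstimulated BSA only wells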
# Starred values were filed as active, the others as inactive; x = no result shown. Cut-off read from the data, not from the text of the source, unless noted: active = inhibition above about 27%; inactive = the rest.
SMILES,S1P2 antag,MRP-1 activ,S1P2 ag,MRP resist rev,GALR2 ag,GALR2 antag,GALR2 ant conf,BLA inhib ctr
CCOc1ccc(C2=Nn3c(nnc3-c3ccccc3OC)SC2)cc1,5.8,-4.5,5.3,x,5.3*,33.5*,31.9*,59.9*
O=C(C[n+]1cnn(CC(=O)c2ccc(Cl)cc2Cl)c1)c1ccc([N+](=O)[O-])cc1,x,-3.8,x,x,-0.8,-7.9,x,x
CC(CCc1ccccc1)NC(=O)CN1CCN(Cc2ccccc2)C1=O (configuration not stated),18.4,-1.7,-6.6,6.3,-1.3,-0.5,x,x
O=C(/C=C/c1ccccc1)Nc1ncn[nH]1,28.0,-2.4,-3.2,x,-4.0,29.9*,37.3*,24.3
Cc1nn(-c2ccccc2)c2c1C(c1ccc(O)c(O)c1)N1C(=N2)C(Nc2ccccc2)=Nc2ccccc21 (configuration not stated),85.1*,-6.2,-12.2,-63.3,1.7,47.5*,37.2*,59.0*
COc1ccc(NC(=O)c2cc(S(=O)(=O)N(C)C)ccc2N2CCCC2)cc1Cl,x,-1.2,x,x,-1.1,28.3*,2.3,-0.2
COc1ccc(-c2cnc3c(c2)CCC3(C#N)C#N)cc1,x,1.2,x,x,0.6,31.3*,16.8,19.5
Cc1cc(C(=O)CSc2nc3ccccc3[nH]2)c(C)n1CC1CCCO1 (configuration not stated),65.7*,1.2,-4.5,-20.2,-2.0,43.3*,34.0*,9.4
CN(C)c1ccc(C(=O)c2ccc(N(C)C)c3ccccc23)cc1,3.7,-4.4,4.0,-13.6,0.6,30.4*,32.9*,64.1*
Cc1noc2ncnc(Oc3ccccc3)c12,24.0,-2.5,-6.3,x,-1.2,6.3,x,x
c1ccc(-n2ncc3c(N4CCN(CCOc5cccc6ccccc56)CC4)ncnc32)cc1,-10.0,-2.9,-0.9,53.5,-1.8,-5.3,x,x
COC(=O)c1ccc(CO/N=C(\NC(C)=O)c2nonc2NC(C)=O)cc1,x,-0.6,x,x,-1.7,4.1,x,x
O=C(C1CCN(S(=O)(=O)c2ccccc2)CC1)N1CCOCC1,1.0,0.1,-1.4,-2.8,-3.3,1.6,x,x
COc1ccc(C2C(C#N)=C(C)NC3=C2C(=O)c2ccccc23)cc1 (configuration not stated),3.0,-1.1,-3.8,-8.8,-2.8,17.1,x,x
COc1ccc(OC)c(S(=O)(=O)N2CCN(C)CC2)c1,x,-1.0,x,13.4,-1.1,10.0,x,x
O=C(Nc1ccc2nc(-c3cccnc3)[nH]c2c1)C12CC3CC(CC(C3)C1)C2,4.1,-7.2,-7.0,-2.8,-2.8,42.5*,29.6*,9.6
CC(C)(C)c1ccc(C(=O)NNC(=O)c2ccc(Cl)cc2)cc1,x,-2.9,x,x,0.8,12.2,x,x
O=C(NC(Cc1ccccc1)C(=O)Oc1ccc2c(C(F)(F)F)cc(=O)oc2c1)OCc1ccccc1 (configuration not stated),x,-3.3,x,x,-0.3,32.5*,19.8,22.8
N#CC(C#N)=C1C=CC=CN1/C(=C\c1ccccc1Cl)C(=O)c1ccccc1,x,-4.2,x,x,-2.2,73.2*,89.2*,99.1*
COc1cc(C(=O)NC(=S)Nc2ccc([N+](=O)[O-])cc2C)cc(OC)c1OC,x,-2.1,x,x,-1.1,49.5*,7.2,3.9
O/N=C1/C2C3C(Br)C4C5CC(C1C53)C24 (configuration not stated),x,-0.1,x,x,-1.3,14.6,x,x
Cc1noc(C)c1C(=O)Nc1ccc(F)c(F)c1,-4.3,-1.0,-4.7,5.0,-0.1,-4.4,x,x
Cc1cccc(NC2=Nc3ccccc3N3C2=Nc2c(c(C)nn2-c2ccccc2)C3c2ccc(O)c(O)c2)c1 (configuration not stated),79.7*,-5.5,-7.8,0.4,3.2,44.8*,43.8*,67.5*
O=C(OCn1ncc(Cl)c(Cl)c1=O)c1ccccc1Cl,83.7*,-7.5,-3.1,x,-3.0,94.9*,93.1*,81.8*
CCOC(=O)N1CCN(c2ncnc3c2[nH]c2ccc(F)cc23)CC1,58.5*,-2.7,-7.4,x,-1.5,37.9*,46.5*,4.3
SMILES,S1P2 antag,MRP-1 activ,S1P2 ag,MRP resist rev,GALR2 ag,GALR2 antag,GALR2 ant conf,BLA inhib ctr
Cc1ccc2[nH]c(=O)c3cc(C(=O)N(CCCOC(C)C)Cc4ccco4)sc3c2c1,-6.3,-0.7,-1.4,-13.6,-1.1,-16.6,x,x
COc1ccc(C2N=C(c3ccccc3)C(C)(C)N2O)cc1 (configuration not stated),-16.1,-2.1,-3.7,2.6,-1.8,-4.9,x,x
CC1(C)OC(=O)N(CCc2ccccc2)C1(C)O (configuration not stated),x,-0.9,x,-3.4,-2.6,31.4*,10.2,9.7
Cc1ccc(NC(=O)CN(C)C(=O)Cn2ncc(Cl)c(Cl)c2=O)cc1,x,-5.2,x,x,-2.3,60.1*,83.3*,32.5*
COc1ccc(S(=O)(=O)Nc2cc(Sc3ncn[nH]3)c(O)c3ccccc23)cc1,4.6,-2.2,-2.4,x,0.0,48.8*,17.5,15.9
CCNC(=O)COc1ccc(C=O)cc1OC,x,0.9,x,x,0.4,65.5*,5.4,-5.8
O=C(OCC(=O)N1N=C(c2ccc(Cl)cc2)CC1c1ccco1)c1ccccc1O (configuration not stated),-30.9,3.1,-2.5,1.0,0.5,-10.3,x,x
Cc1ccc(NCC(=O)Nc2cccc(S(=O)(=O)N(C)C)c2)c(Cl)c1,x,-0.8,x,x,-1.2,5.8,x,x
CC(CC(=O)c1cccs1)CC(=O)c1cccs1,15.1,-0.2,-8.6,x,-3.5,32.5*,8.8,5.0
O=C(CSc1nnnn1C1CC2CCC1C2)Nc1ccnc2ccccc12 (configuration not stated),x,-4.6,x,-0.5,-0.4,45.4*,63.7*,20.1
Cn1c(N2CCOCC2)nc(-c2ccccc2)c1-c1ccccc1,35.6,-2.6,0.4,x,0.9,-8.3,x,x
CN(C)c1nc(Nc2ccc(Cl)cc2)nc(OCC#N)n1,-7.6,-1.1,-5.0,-7.9,-2.5,35.5*,30.4*,14.1
CCN1CCc2c(sc(NC(=O)Nc3ccc(Cl)c(Cl)c3)c2C(N)=O)C1,x,-5.2,x,x,-1.2,27.4*,24.7,20.7
Cc1ccc2nc(SCc3nnc(-c4ccccc4Br)o3)[nH]c2c1,-15.3,-3.0,-1.6,5.2,-1.8,1.6,x,x
CN(C)c1cccc(C(=O)OCC(=O)Nc2nccs2)c1,x,-0.5,x,x,-1.3,1.5,x,x
COc1cccc(C2=CC(c3ccccc3)n3ncnc3N2)c1 (configuration not stated),24.7,-0.6,-6.9,x,-0.8,27.0*,29.5*,35.8*
Cn1cc(-c2nnc(-c3ccccc3)o2)c2ccccc21,-5.3,-3.8,-4.8,-18.6,-0.9,4.5,x,x
CCN(CC)c1ccc(/C=C(/C#N)c2nc3ccc(C)cc3[nH]2)c(OC(C)C)c1,19.5,-0.1,6.6,x,-4.3,33.6*,29.6*,36.9*
CCOC(=O)C1C(=O)OC(C)(C)C1C(C)C(=O)c1ccccc1 (configuration not stated),4.9,-0.6,-4.8,-1.0,-3.1,-3.7,x,x
Cc1ccc(S(=O)(=O)N2CCC(C(=O)NCc3ccncc3)CC2)cc1,-19.9,0.5,-4.2,-0.2,-1.4,-10.5,x,x

# Screening results as filed in PubChem BioAssay.
